Compound activity: PubChem, National Center for Advancing Translational Sciences (NCATS)
Nrf2 inh: Nrf2 pathway inhibition. A549 ARE-Fluc reporter, luciferase luminescence, 18-24 h. Potency, µM (series often up to 46 µM), inactives show at the top dose activity change, negative = inhibition, most hits filed as inhibitors. hit rate 2.1% among 360,000; note: potency is the fitted concentration of half-maximal effect; % is set by controls: 0 for no effect and ±100 for the full control effect; nearly all actives have a fitted effect of over 60% in size
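A549 ARE_Fluc cells (5000/well, 5% FBS OPTI-MEM) pre-incubated 2 h, then treated with compounds 18-24 h at 37C/5% CO2 in concentration-response. CellTiter-Fluor viability read first; BugLite luciferase luminescence after 15 min at room temperature gives Nrf2 activity.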
A549 viability: kills or reduces viability of A549 cells in Nrf2 counter-screen; A549 ARE-Fluc cells, CellTiter-Fluor viability, 18-24 h; Potency, µM (doses to about 46 µM), for the others: at the top dose activity change, negative = cytotoxicity, hits mostly inhibitors; hit rate 0.16% among 390,000; note: potency is the fitted concentration of half-maximal effect; % is set by controls: 0 for no effect and ±100 for the full control effect
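Cytotoxicity counterscreen: CellTiter-Fluor fluorescence was measured in A549 ARE_Fluc cells after 18-24 h of compound exposure in a concentration series. The subsequent BugLite luminescent read reports ARE-luciferase activity.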
IDH1 R132H inh: blocks human mutant IDH1 R132H enzyme. O75874. IDH1-R132H enzyme, NADPH consumption, diaphorase/resazurin fluorescence. Potency, µM (top dose mostly 76.6 µM), for inactives: at the top dose activity change, negative = inhibition, actives largely listed as inhibitors. hit rate 0.093% among 390,000. AID 602179; note: potency is the fitted concentration of half-maximal effect; % is set by controls: 0 for no effect and ±100 for the full control effect; nearly all actives have a fitted effect of over 65% in size
Target sequence (O75874 whole entry R132H, stated change not applied): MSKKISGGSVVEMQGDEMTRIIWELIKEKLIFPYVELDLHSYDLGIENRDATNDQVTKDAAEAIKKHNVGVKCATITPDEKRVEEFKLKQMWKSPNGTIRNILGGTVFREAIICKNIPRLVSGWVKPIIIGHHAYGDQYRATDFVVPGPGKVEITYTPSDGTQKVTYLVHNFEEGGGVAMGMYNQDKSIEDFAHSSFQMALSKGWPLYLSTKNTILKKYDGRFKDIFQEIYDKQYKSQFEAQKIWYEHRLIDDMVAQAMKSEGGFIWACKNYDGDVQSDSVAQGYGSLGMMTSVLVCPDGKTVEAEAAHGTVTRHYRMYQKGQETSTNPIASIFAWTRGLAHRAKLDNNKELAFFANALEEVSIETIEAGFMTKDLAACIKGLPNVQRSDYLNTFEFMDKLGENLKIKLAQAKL
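IDH1-R132H (0.5 ug/mL dispensed) in pH 7.5 Tris buffer was preincubated 30 min with compound, then given a substrate mix of 0.016 mM NADPH and 2 mM alpha-KG for 80 min at room temperature; remaining NADPH was read by diaphorase/resazurin fluorescence.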
LDHA block: blocks human lactate dehydrogenase A; P00338; purified LDHA, NADH/diaphorase-resazurin fluorescence; stronger effect = lower value; activity change, % (values are at about 110 or 230 µM); hit rate 0.15% among 480,000; in the data active = activity change below about -30%; inconclusive = mostly about -25% to -30%;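 note: plate controls were DMSO wells for no effect and wells without enzyme for full effect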
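Human LDH5 (2 nM) was incubated with 0.06 mM NADH and 0.2 mM pyruvate for 5 min at room temperature in Tris pH 7.4. Remaining NADH was coupled through diaphorase/resazurin, and resorufin fluorescence was read at 0 and 20 min.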
Nrf2 activator: activators of Nrf2 (ARE) signaling. AID 624171. Potency, µM (doses to about 46.1 µM), for inactives: at the highest dose activation, usual class: activators. AREc32 ARE-luciferase reporter (MCF7-derived line), luminescence, 24 h. hit rate 0.31% among 410,000; note: potency is the fitted concentration of half-maximal effect; % of control where 0% means no effect; nearly all actives have a fitted effect of over 65% in size
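AREc32_Fluc, 1000 cells/well, OPTI-MEM + 5% FBS, o/n 37 deg C 5% CO2; 23 nL cpd by pin tool, 24 hr; Steady-Glo 30 min RT, luminescence.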
12-LOX inh: blocks human arachidonate 12S-lipoxygenase | purified 12hLO, xylenol orange hydroperoxide absorbance | P18054 | AID 1671190 | Potency, µM (series often up to 108 µM), for inactives: top-dose activity change, negative = inhibition, hits mostly inhibitors | hit rate 1.1% among 580,000; note: potency is the fitted concentration of half-maximal effect; % is set by controls: 0 for no effect and ±100 for the full control effect
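Purified human 12hLO at 150 nM in 25 mM Hepes, 0.01% Triton X-100, pH 7.0, preincubated 15 min at room temperature with compound. Reaction started with 40 uM arachidonic acid, 30 min at room temperature. Hydroperoxide measured by Fe-xylenol orange, 573/405 nm absorbance ratio.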
Starred values were filed as active, the others as inactive; ? = inconclusive; · = not tested or not shown. Sampled rows, rich in hits. Any-hit rate of the full collection: about 2.7%. Unless noted, calls come from the whole dose curve; as a rule, active = well fitted curve in the direction sought with a large enough effect; inconclusive = small, poorly fitted or top-dose-only effect, or another doubt; inactive = no such curve, though single readings can be large; an effect the other way counts as inactive or inconclusive.

SMILES | Nrf2 inh | A549 viability | IDH1 R132H inh | LDHA block | Nrf2 activator | 12-LOX inh
Cc1cc(C)nc(NC(=O)/C=C/c2ccccc2Cl)c1 | 5% | -2% | 6% | 4 | ? | ?
CC(=O)OC1C2CCC1C([N+]1(C)CCCCC1)CC2 (stereo not given) | 13% | -3% | -6% | -34* | -1% | ?
Cc1ccc(OCCN2CCN(C(=O)CCC(=O)Nc3nnc(C(C)C)s3)CC2)cc1 | 12µM* | ? | 6% | -2 | 4% | -2%
Oc1ccc(/C=N/N(Cc2ccccc2)c2ccccc2)c(O)c1O | -11% | -27% | 3% | 31 | 4% | 40µM*
CN1/C(=C\C(=O)C[n+]2ccc3ccccc3c2)C(C)(C)c2ccccc21 | 10µM* | ? | -1% | -3 | 7% | -49%
COc1ccc(-c2onc(C)c2C)cc1S(=O)(=O)N1CCc2ccccc21 | 18µM* | -1% | 11% | -8 | 1% | -9%
O=C1CCCC1C(=O)Nc1ccc2ccccc2c1 (stereo not given) | -1% | -4% | -16% | -8 | 4% | ?
Cc1ccc(CNC(=O)CNC(=S)N(Cc2ccccc2)Cc2cccnc2)cc1 | 4% | 0% | 9% | 0 | 0% | 12%
N#CC(C#N)=Cc1cccn1-c1ccc2ccccc2c1 | · | · | · | 26 | · | 125%
O=C1N/C(=N\N=C\c2ccc3ncccc3c2)SC1Cc1ccc(SC(F)F)cc1 (stereo not given) | ? | -23% | -2% | 1 | 4% | 0%
O=C(Nc1ccc(N2CCN(CCOc3ccc(Cl)cc3)CC2)c(C(=O)O)c1)c1ccc(F)cc1 | · | 1% | · | -4 | 0% | 45µM*
Cc1cccc(NC(=O)CSc2nnc(COc3ccc(Cl)cc3)n2Cc2ccco2)c1 | · | · | · | -7 | · | -8%
CCC(CC)C(CNC(=O)c1cc(Br)ccc1F)N1CCOCC1 (stereo not given) | · | · | · | -2 | · | -2%
Cc1ccc(N2CCN(S(=O)(=O)c3ccc(Cl)s3)CC2C)cc1 (stereo not given) | 13µM* | -4% | 5% | -1 | 0% | -14%
OCC1(Cc2ccc(Cl)cc2)CCN(Cc2ccccc2F)CC1 | -7% | 7% | 11% | 0 | 1% | 4%
COc1ccc(-c2csc(NC(=O)Cc3cc(OC)c(OC)c(OC)c3)n2)cc1OC | 21µM* | ? | 9% | -10 | 4% | -13%
Cc1cc(C)cc(-c2nnc(SCc3nc4ccccc4o3)o2)c1 | · | · | · | 14 | · | ?
COc1cc(CC(=O)NC2CCC(C)CC2)ccc1C (stereo not given) | · | · | · | -1 | · | 34%
COc1cc(OC)cc(C(=O)N2CCN(C(=O)c3cccc(F)c3)CC2)c1 | 0% | -8% | 7% | -4 | -1% | 26%
Cc1ccnc(NC(=O)c2cccc(S(=O)(=O)N3CCN(c4ccccc4)CC3)c2)c1 | ? | -1% | 5% | -3 | -1% | -6%
O=C(c1ccccc1F)N1CCC2(C1)C(=O)N(CCc1ccccc1)c1ccccc12 (stereo not given) | · | · | · | · | · | 87%
O=C(COC(=O)c1ccc(O)cc1O)Nc1ccc(Cl)cn1 | 3% | 5% | 4% | 3 | 0% | ?
Cc1sc2ncnc(SCC(=O)c3cccs3)c2c1C | ? | -15% | -3% | -13 | 14µM* | -21%
Cc1ccccc1-c1ccc(COc2ccc3c(cnn3CCC(=O)O)c2)cc1 | · | · | · | · | · | 45µM*
Cc1cc(C)cc(NC(=S)NCc2ccc3[nH]c4c(c3c2)CCCC4)c1 | ? | -11% | -1% | -3 | -3% | 40µM*
Clc1ccccc1-c1cncnc1NCc1cccs1 | · | · | · | · | · | 35µM*
CCOc1ccc(NC(=O)CN(C)C(=O)CCCOc2ccc(Cl)c(C)c2)cc1OCC | 21µM* | ? | 2% | -4 | 3% | ?
CCOCCCNc1ncnc2onc(C)c12 | 24% | -4% | 7% | 1 | 0% | -11%
CSc1cccc(NC(=O)C2CCN(S(=O)(=O)c3ccc4c(c3)NC(=O)CO4)CC2)c1 | 23µM* | -11% | -12% | 0 | 0% | -3%
CCOc1ccc(C2c3c(ncn(-c4ccccc4)c3=N)Oc3ccc4ccccc4c32)cc1OCC (stereo not given) | 16µM* | 21µM* | · | 23 | · | ·
